Test results as given in PubChem BioAssay (NCATS).
Results filed as inconclusive are left out. A call without a number means that no potency is given here. Values without a mark were called inactive. Active and inactive are the calls of the source. Calls come from the whole dose curve; as a rule, active = well fitted curve in the direction sought with a large enough effect; inconclusive = small, poorly fitted or top-dose-only effect, or another doubt; inactive = no such curve, though single readings can be large; an effect the other way counts as inactive or inconclusive.

What was measured:
[1] = Quantitative High-Throughput drug screen in 47 multiple myeloma cell lines against the NCATS MIPE library collection: KMS12PE_JCRB cell viability assay (AID 1918972); note: nearly all actives have a fitted effect of over 30% in size; note: potency is the fitted concentration of half-maximal effect
Procedure, shortened: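 Approved and investigational drugs from MIPE 4.0 were added by pin tool to 500 cells per well. After 48 hours at 37C, ATP-based CellTiter-Glo luminescence indicated remaining viability.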

[2] = Quantitative High-Throughput drug screen in 47 multiple myeloma cell lines against the NCATS MIPE library collection: MMM1_PLB cell viability assay (AID 1918976); note: potency is the fitted concentration of half-maximal effect; nearly all actives have a fitted effect of over 35% in size
Procedure, shortened: (§1)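 MIPE 4.0 approved/investigational drugs; 500 cells/well; 48 h 37 °C humidified 5% CO2; CTG luminescence readout; DMSO = 100%, media = 0% viability.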

[3] = Quantitative High-Throughput drug screen in 47 multiple myeloma cell lines against the NCATS MIPE library collection: MOLP8_DSMZ cell viability assay (AID 1918977); note: nearly all actives have a fitted effect of over 45% in size; note: potency is the fitted concentration of half-maximal effect
Procedure, shortened: as §1

[4] = Quantitative High-Throughput drug screen in 47 multiple myeloma cell lines against the NCATS MIPE library collection: OCIMY1_PLB cell viability assay (AID 1918979); note: nearly all actives have a fitted effect of over 35% in size
Procedure, shortened: as §1

[5] = Quantitative High-Throughput drug screen in 47 multiple myeloma cell lines against the NCATS MIPE library collection: MM1S_ATCC cell viability assay (AID 1918980); note: nearly all actives have a fitted effect of over 45% in size; note: potency is the fitted concentration of half-maximal effect
Procedure, shortened: as §1

[6] = Quantitative High-Throughput drug screen in 47 multiple myeloma cell lines against the NCATS MIPE library collection: KMS28PE_JCRB cell viability assay (AID 1918983); note: nearly all actives have a fitted effect of over 35% in size; note: potency is the fitted concentration of half-maximal effect
Procedure, shortened: as §1

[7] = Quantitative High-Throughput drug screen in 47 multiple myeloma cell lines against the NCATS MIPE library collection: OCIMY5_PLB cell viability assay (AID 1918988); note: nearly all actives have a fitted effect of over 65% in size; note: potency is the fitted concentration of half-maximal effect
Procedure, shortened: as §1

[8] = Quantitative High-Throughput drug screen in 47 multiple myeloma cell lines against the NCATS MIPE library collection: U266_ATCC cell viability assay (AID 1919864); note: nearly all actives have a fitted effect of over 35% in size; note: potency is the fitted concentration of half-maximal effect
Procedure, shortened: as §1

[9] = Quantitative High-Throughput drug screen in 47 multiple myeloma cell lines against the NCATS MIPE library collection: XG6_PLB cell viability assay (AID 1919865); note: nearly all actives have a fitted effect of over 40% in size; note: potency is the fitted concentration of half-maximal effect
Procedure, shortened: as §1

[10] = Quantitative High-Throughput drug screen in 47 multiple myeloma cell lines against the NCATS MIPE library collection: NCIH929_DSMZ cell viability assay (AID 1918978); note: nearly all actives have a fitted effect of over 35% in size; note: potency is the fitted concentration of half-maximal effect
Procedure, shortened: as §1

[11] = Quantitative High-Throughput drug screen in 47 multiple myeloma cell lines against the NCATS MIPE library collection: MM1R_ATCC cell viability assay (AID 1918981); note: nearly all actives have a fitted effect of over 35% in size; note: potency is the fitted concentration of half-maximal effect
Procedure, shortened: as §1

[12] = Quantitative High-Throughput drug screen in 47 multiple myeloma cell lines against the NCATS MIPE library collection: LP1_DSMZ cell viability assay (AID 1918982); note: nearly all actives have a fitted effect of over 35% in size; note: potency is the fitted concentration of half-maximal effect
Procedure, shortened: as §1

[13] = Quantitative High-Throughput drug screen in 47 multiple myeloma cell lines against the NCATS MIPE library collection: KMS34_JCRB cell viability assay (AID 1918985); note: nearly all actives have a fitted effect of over 40% in size; note: potency is the fitted concentration of half-maximal effect
Procedure, shortened: as §1

[14] = Quantitative High-Throughput drug screen in 47 multiple myeloma cell lines against the NCATS MIPE library collection: SKMM1_PLB cell viability assay (AID 1919863); conditions: SKMM1 myeloma viability, CellTiter-Glo ATP, 48 h; viability: stronger effect = lower value; note: nearly all actives have a fitted effect of over 35% in size; note: potency is the fitted concentration of half-maximal effect
Procedure, shortened: as §1

[15] = Quantitative High-Throughput drug screen in 47 multiple myeloma cell lines against the NCATS MIPE library collection: OPM1_PLB cell viability assay (AID 1918989); note: nearly all actives have a fitted effect of over 40% in size; note: potency is the fitted concentration of half-maximal effect
Procedure, shortened: as §1

[16] = Quantitative High-Throughput drug screen in 47 multiple myeloma cell lines against the NCATS MIPE library collection: KMS26_JCRB cell viability assay (AID 1918975); note: nearly all actives have a fitted effect of over 45% in size; note: potency is the fitted concentration of half-maximal effect
Procedure, shortened: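 Relative luminescence from CellTiter-Glo served as the viability signal, referenced to DMSO-treated (100%) and cell-free medium (0%) controls. Treatment lasted 48 hours at 37C with 500 cells per well.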

[17] = Quantitative High-Throughput drug screen in 47 multiple myeloma cell lines against the NCATS MIPE library collection: L363_DSMZ cell viability assay (AID 1918984); conditions: L363 myeloma viability, CellTiter-Glo ATP luminescence, 48 h; viability (% of control): at 45.8 µM (top of the series); note: nearly all actives have a fitted effect of over 40% in size; note: potency is the fitted concentration of half-maximal effect
Procedure, shortened: as §1

[18] = Quantitative High-Throughput drug screen in 47 multiple myeloma cell lines against the NCATS MIPE library collection: OCIMY7_PLB cell viability assay (AID 1918987); conditions: OCI-MY7 myeloma viability, CellTiter-Glo ATP, 48 h; viability (% of DMSO): at 45.8 µM (top of the series); note: nearly all actives have a fitted effect of over 65% in size; note: potency is the fitted concentration of half-maximal effect
Procedure, shortened: as §1

| Structure (SMILES) | Potency [1] | Potency [2] | Potency [3] | Potency [4] | Potency [5] | Potency [6] | Potency [7] | Potency [8] | Potency [9] | Potency [10] | Potency [11] | Potency [12] | Potency [13] | Potency [14] | Potency [15] | Potency [16] | Potency [17] | Potency [18] | viability [14] [%] |
| --- | --- | --- | --- | --- | --- | --- | --- | --- | --- | --- | --- | --- | --- | --- | --- | --- | --- | --- | --- |
| COc1cc2c(cc1OC)[C@@H]1Cc3ccc(OC)c(OC)c3CN1CC2 | 332 nM (active) | 16.6 µM (active) | 7.43 µM (active) | inactive | 2.96 µM (active) | 20.9 µM (active) | 5.9 µM (active) | 11.8 µM (active) | inactive | – | – | – | – | – | – | – | – | – | – |
| C[C@]12C=CC(=O)C=C1CC[C@@H]1[C@@H]2[C@@H](O)C[C@@]2(C)[C@@H]1CC[C@]2(O)C(=O)CO | inactive | 0.166 µM (active) | 0.0743 µM (active) | – | 5.26 µM (active) | inactive | – | inactive | inactive | 2.35 µM (active) | 6.62 µM (active) | 0.0469 µM (active) | 187 nM (active) | 1.48 µM (active) | – | – | – | – | – |
| CC(=O)OCC(=O)[C@@]1(O)CC[C@H]2[C@@H]3CCC4=CC(=O)C=C[C@]4(C)[C@@H]3[C@@H](O)C[C@@]21C | inactive | 2.64 µM (active) | 2.35 µM (active) | inactive | 0.118 µM (active) | inactive | – | inactive | – | 0.187 µM (active) | – | – | 209 nM (active) | 0.0074 µM (active) | inactive | – | – | – | – |
| CN[C@H]1[C@@H](O[C@@H]2[C@H](O[C@@H]3[C@@H](O)[C@@H](O)[C@@H](N=C(N)N)[C@@H](O)[C@@H]3N=C(N)N)O[C@H](C)[C@@]2(O)C=O)O[C@@H](CO)[C@@H](O)[C@H]1O | inactive | – | – | – | inactive | inactive | – | – | inactive | inactive | inactive | inactive | inactive | 0.946 µM (active) | inactive | inactive | 5.3 nM (active) | – | – |
| COc1ccc(-c2cc(=O)c3c(O)cc(O[C@@H]4O[C@H](CO[C@@H]5O[C@@H](C)[C@H](O)[C@@H](O)[C@@H]5O)[C@@H](O)[C@H](O)[C@@H]4O)cc3o2)cc1O | inactive | – | – | – | 18.7 µM (active) | inactive | 18.7 µM (active) | – | 9.35 µM (active) | 9.35 µM (active) | inactive | inactive | inactive | – | – | 20.9 µM (active) | inactive | 10.5 µM (active) | 120 |
| CN1C(=O)C[C@H](C(=O)N[C@@H](Cc2cnc[nH]2)C(=O)N2CCC[C@@H]2C(N)=O)NC1=O | inactive | 4.69 µM (active) | – | – | – | inactive | – | – | 10.5 µM (active) | – | – | inactive | 2960 nM (active) | – | 20.9 µM (active) | inactive | inactive | inactive | – |
| Cc1cn([C@@H]2C[C@@H](O)[C@H](CO)O2)c(=O)[nH]c1=O | inactive | – | inactive | inactive | inactive | – | inactive | – | inactive | inactive | inactive | – | – | – | inactive | inactive | inactive | – | 137 |
| N[C@@H](CC(=O)N1CCn2c(nnc2C(F)(F)F)C1)Cc1cc(F)c(F)cc1F | inactive | 1.87 µM (active) | – | inactive | 26.4 µM (active) | 9.35 µM (active) | – | – | inactive | inactive | – | inactive | – | – | – | – | – | – | – |
| COc1nc(C)cnc1NS(=O)(=O)c1cccnc1-c1ccc(-c2nnco2)cc1 | inactive | 5.26 µM (active) | – | inactive | inactive | – | – | – | inactive | inactive | inactive | inactive | – | – | – | – | inactive | – | 126 |
| O=C(O)C1=NC(C(=O)O)CC(C=CN2c3cc(O)c(OC4OC(CO)C(O)C(O)C4O)cc3CC2C(=O)O)=C1 (configuration not stated) | inactive | 23.5 µM (active) | – | inactive | inactive | inactive | – | – | – | inactive | – | inactive | – | – | inactive | – | inactive | – | 117 |
| CC(C)CNc1ccnc(NCc2csc(-c3ccccc3)n2)n1 | 4690 nM (active) | 5.9 µM (active) | – | – | 20.9 µM (active) | – | 14.8 µM (active) | 20.9 µM (active) | 16.6 µM (active) | – | 18.7 µM (active) | 11.8 µM (active) | – | – | – | 16.6 µM (active) | 1870 nM (active) | 16.6 µM (active) | – |
| C=C[C@@H]1CN2CCC1C[C@@H]2C(O)c1ccnc2ccc(OC)cc12 (some centres not stated) | inactive | 11.8 µM (active) | – | inactive | – | 16.6 µM (active) | 3.32 µM (active) | 10.5 µM (active) | – | inactive | – | inactive | – | – | – | – | inactive | – | – |
| Cc1ccc(S(=O)(=O)Nc2nc3ccccc3nc2Nc2ccc3nsnc3c2)cc1 | 407 nM (active) | 3.63 µM (active) | 6.45 µM (active) | – | 0.575 µM (active) | – | – | – | 0.0724 µM (active) | 7.24 µM (active) | – | – | – | 7.24 µM (active) | 1.15 µM (active) | – | 204 nM (active) | 1.44 µM (active) | – |
